# Data from the supplement of paper PMC4466140.
# B1: unnamed (peptide)
# chain: RKRRTHLRLPLIRSN
# Molecular target: AgAbp1
# Assay: SPOT peptide array binding signal intensity (averaged, normalized) (arbitrary units (background-subtracted, floor 0; scale differs between SH3 domains)); higher = stronger binding of the SH3 domain to the peptide
# Method: (§1)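 GST-tagged SH3 domains from S. cerevisiae (Sc), A. gossypii (Ag), C. albicans (Ca) and S. pombe (Sp) were incubated at 10 ug/ml overnight at 4 C on cellulose SPOT membranes carrying 292 synthetic 15-mer peptides mined from the S. cerevisiae proteome (cysteines replaced by serines). Binding was detected with anti-GST antibody, HRP secondary and chemiluminescence, quantified with Genespotter, and reported as normalized spot intensities averaged over biological replicates.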
row,Binder,SPOT peptide array binding signal intensity
1,B1,23

# Molecular target: AgBbc1
# Assay: as above
# Method: as §1
row,Binder,SPOT peptide array binding signal intensity
1,B1,105

# Molecular target: AgBem1-D1
# Assay: as above
# Method: as §1
row,Binder,SPOT peptide array binding signal intensity
1,B1,130

# Molecular target: AgBzz1-D1
# Assay: as above
# Method: as §1
row,Binder,SPOT peptide array binding signal intensity
1,B1,2

# Molecular target: AgBzz1-D2
# Assay: as above
# Method: as §1
row,Binder,SPOT peptide array binding signal intensity
1,B1,34.5

# Molecular target: AgCyk3
# Assay: as above
# Method: as §1
row,Binder,SPOT peptide array binding signal intensity
1,B1,2

# Molecular target: AgFus1
# Assay: as above
# Method: as §1
row,Binder,SPOT peptide array binding signal intensity
1,B1,1070

# Molecular target: AgHof1
# Assay: as above
# Method: as §1
row,Binder,SPOT peptide array binding signal intensity
1,B1,107

# Molecular target: AgHse1
# Assay: as above
# Method: as §1
row,Binder,SPOT peptide array binding signal intensity
1,B1,1100

# Molecular target: AgLsb1
# Assay: as above
# Method: as §1
row,Binder,SPOT peptide array binding signal intensity
1,B1,≤ 0

# Molecular target: AgLsb4
# Assay: as above
# Method: as §1
row,Binder,SPOT peptide array binding signal intensity
1,B1,137

# Molecular target: AgMyo5
# Assay: as above
# Method: as §1
row,Binder,SPOT peptide array binding signal intensity
1,B1,0.5

# Molecular target: AgNbp2
# Assay: as above
# Method: as §1
row,Binder,SPOT peptide array binding signal intensity
1,B1,63.8

# Molecular target: AgRvs167
# Assay: as above
# Method: as §1
row,Binder,SPOT peptide array binding signal intensity
1,B1,2.83

# Molecular target: AgSho1
# Assay: as above
# Method: as §1
row,Binder,SPOT peptide array binding signal intensity
1,B1,37.5

# Molecular target: AgSla1-D1-D2
# Assay: as above
# Method: as §1
row,Binder,SPOT peptide array binding signal intensity
1,B1,29.5

# Molecular target: AgSla1-D3
# Assay: as above
# Method: as §1
row,Binder,SPOT peptide array binding signal intensity
1,B1,2.25

# Molecular target: CaAbp1-D1
# Assay: as above
# Method: as §1
row,Binder,SPOT peptide array binding signal intensity
1,B1,243

# Molecular target: CaAbp1-D2
# Assay: as above
# Method: as §1
row,Binder,SPOT peptide array binding signal intensity
1,B1,301

# Molecular target: CaBbc1
# Assay: as above
# Method: as §1
row,Binder,SPOT peptide array binding signal intensity
1,B1,211

# Molecular target: CaBem1-D1
# Assay: as above
# Method: as §1
row,Binder,SPOT peptide array binding signal intensity
1,B1,41.5

# Molecular target: CaBzz1-D1
# Assay: as above
# Method: as §1
row,Binder,SPOT peptide array binding signal intensity
1,B1,73.5

# Molecular target: CaBzz1-D2
# Assay: as above
# Method: as §1
row,Binder,SPOT peptide array binding signal intensity
1,B1,71

# Molecular target: CaCyk3
# Assay: as above
# Method: as §1
row,Binder,SPOT peptide array binding signal intensity
1,B1,20

# Molecular target: CaFus1
# Assay: as above
# Method: as §1
row,Binder,SPOT peptide array binding signal intensity
1,B1,1220

# Molecular target: CaHof1
# Assay: as above
# Method: as §1
row,Binder,SPOT peptide array binding signal intensity
1,B1,0.25

# Molecular target: CaHse1
# Assay: as above
# Method: as §1
row,Binder,SPOT peptide array binding signal intensity
1,B1,29.6

# Molecular target: CaLsb1
# Assay: as above
# Method: as §1
row,Binder,SPOT peptide array binding signal intensity
1,B1,≤ 0

# Molecular target: CaLsb4
# Assay: as above
# Method: as §1
row,Binder,SPOT peptide array binding signal intensity
1,B1,85

# Molecular target: CaMyo5
# Assay: as above
# Method: as §1
row,Binder,SPOT peptide array binding signal intensity
1,B1,0.5

# Molecular target: CaNbp2
# Assay: as above
# Method: as §1
row,Binder,SPOT peptide array binding signal intensity
1,B1,406

# Molecular target: CaRvs167
# Assay: as above
# Method: as §1
row,Binder,SPOT peptide array binding signal intensity
1,B1,19

# Molecular target: CaRvs167-3
# Assay: as above
# Method: as §1
row,Binder,SPOT peptide array binding signal intensity
1,B1,42

# Molecular target: CaSho1
# Assay: as above
# Method: as §1
row,Binder,SPOT peptide array binding signal intensity
1,B1,478

# Molecular target: CaSla1-D1-D2
# Assay: as above
# Method: as §1
row,Binder,SPOT peptide array binding signal intensity
1,B1,≤ 0

# Molecular target: CaSla1-D3
# Assay: as above
# Method: as §1
row,Binder,SPOT peptide array binding signal intensity
1,B1,4.62

# Molecular target: ScAbp1
# Assay: as above
# Method: as §1
row,Binder,SPOT peptide array binding signal intensity
1,B1,27

# Molecular target: ScBbc1
# Assay: as above
# Method: as §1
row,Binder,SPOT peptide array binding signal intensity
1,B1,31.1

# Molecular target: ScBem1-D1
# Assay: as above
# Method: as §1
row,Binder,SPOT peptide array binding signal intensity
1,B1,61.2

# Molecular target: ScBzz1-D1
# Assay: as above
# Method: as §1
row,Binder,SPOT peptide array binding signal intensity
1,B1,15.5

# Molecular target: ScBzz1-D2
# Assay: as above
# Method: as §1
row,Binder,SPOT peptide array binding signal intensity
1,B1,21.2

# Molecular target: ScCyk3
# Assay: as above
# Method: as §1
row,Binder,SPOT peptide array binding signal intensity
1,B1,98

# Molecular target: ScFus1
# Assay: as above
# Method: as §1
row,Binder,SPOT peptide array binding signal intensity
1,B1,573

# Molecular target: ScHof1
# Assay: as above
# Method: as §1
row,Binder,SPOT peptide array binding signal intensity
1,B1,2.75

# Molecular target: ScHse1
# Assay: as above
# Method: as §1
row,Binder,SPOT peptide array binding signal intensity
1,B1,1680

# Molecular target: ScLsb1
# Assay: as above
# Method: as §1
row,Binder,SPOT peptide array binding signal intensity
1,B1,0.25

# Molecular target: ScLsb2
# Assay: as above
# Method: as §1
row,Binder,SPOT peptide array binding signal intensity
1,B1,1

# Molecular target: ScLsb3
# Assay: as above
# Method: as §1
row,Binder,SPOT peptide array binding signal intensity
1,B1,532

# Molecular target: ScLsb4
# Assay: as above
# Method: as §1
row,Binder,SPOT peptide array binding signal intensity
1,B1,29.8

# Molecular target: ScMyo3
# Assay: as above
# Method: as §1
row,Binder,SPOT peptide array binding signal intensity
1,B1,≤ 0

# Molecular target: ScMyo5
# Assay: as above
# Method: as §1
row,Binder,SPOT peptide array binding signal intensity
1,B1,0.625

# Molecular target: ScNbp2
# Assay: as above
# Method: as §1
row,Binder,SPOT peptide array binding signal intensity
1,B1,164

# Molecular target: ScPex13
# Assay: as above
# Method: as §1
row,Binder,SPOT peptide array binding signal intensity
1,B1,1.12

# Molecular target: ScRvs167
# Assay: as above
# Method: as §1
row,Binder,SPOT peptide array binding signal intensity
1,B1,16.8

# Molecular target: ScSho1
# Assay: as above
# Method: as §1
row,Binder,SPOT peptide array binding signal intensity
1,B1,1440

# Molecular target: ScSla1-D1-D2
# Assay: as above
# Method: as §1
row,Binder,SPOT peptide array binding signal intensity
1,B1,268

# Molecular target: ScSla1-D3
# Assay: as above
# Method: as §1
row,Binder,SPOT peptide array binding signal intensity
1,B1,9.5

# Molecular target: SpAbp1-D1
# Assay: as above
# Method: as §1
row,Binder,SPOT peptide array binding signal intensity
1,B1,91.2

# Molecular target: SpBbc1
# Assay: as above
# Method: as §1
row,Binder,SPOT peptide array binding signal intensity
1,B1,2.5

# Molecular target: SpBzz1-D1
# Assay: as above
# Method: as §1
row,Binder,SPOT peptide array binding signal intensity
1,B1,189

# Molecular target: SpBzz1-D2
# Assay: as above
# Method: as §1
row,Binder,SPOT peptide array binding signal intensity
1,B1,≤ 0

# Molecular target: SpCyk3
# Assay: as above
# Method: as §1
row,Binder,SPOT peptide array binding signal intensity
1,B1,2

# Molecular target: SpHof1
# Assay: as above
# Method: as §1
row,Binder,SPOT peptide array binding signal intensity
1,B1,299

# Molecular target: SpHof1-2
# Assay: as above
# Method: as §1
row,Binder,SPOT peptide array binding signal intensity
1,B1,9

# Molecular target: SpHof1-3
# Assay: as above
# Method: as §1
row,Binder,SPOT peptide array binding signal intensity
1,B1,1060

# Molecular target: SpHse1
# Assay: as above
# Method: as §1
row,Binder,SPOT peptide array binding signal intensity
1,B1,622

# Molecular target: SpLsb1
# Assay: as above
# Method: as §1
row,Binder,SPOT peptide array binding signal intensity
1,B1,0.5

# Molecular target: SpLsb4
# Assay: as above
# Method: as §1
row,Binder,SPOT peptide array binding signal intensity
1,B1,260

# Molecular target: SpMyo1
# Assay: as above
# Method: as §1
row,Binder,SPOT peptide array binding signal intensity
1,B1,9

# Molecular target: SpNbp2
# Assay: as above
# Method: as §1
row,Binder,SPOT peptide array binding signal intensity
1,B1,350

# Molecular target: SpPex13
# Assay: as above
# Method: as §1
row,Binder,SPOT peptide array binding signal intensity
1,B1,13

# Molecular target: SpRvs167
# Assay: as above
# Method: as §1
row,Binder,SPOT peptide array binding signal intensity
1,B1,9.33

# Molecular target: SpSla1-D1-D2
# Assay: as above
# Method: as §1
row,Binder,SPOT peptide array binding signal intensity
1,B1,≤ 0

# Molecular target: SpSla1-D3
# Assay: as above
# Method: as §1
row,Binder,SPOT peptide array binding signal intensity
1,B1,≤ 0
